Assay outcomes: PubChem, National Center for Advancing Translational Sciences (NCATS)
HepG2 tox – qHTS for Inhibitors of TGF-b: Cytotox Counterscreen | HepG2 CAGA-GFP viability, ATP luminescence, 18 h | Potency, µM (top dose mostly 46.1 µM), for the others: at the top dose activity change, negative = cytotoxicity, actives largely listed as cytotoxic | 0.76% of 410,000 active | AID 588856, 2011
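CellTiter-Glo luminescence gave cytotoxicity after 18 hours at 37 degrees C. The cells were HepG2 CAGA-GFP in 1% FBS DMEM, stimulated with 500 pg/mL TGF-beta after compound addition. %Activity was normalised to no-cell wells (complete cell-killing) and DMSO (no toxicity), and curves were fitted and classified.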
S2 tox – Viability Counterscreen for Primary qHTS for Inhibitors of ATXN expression; 0.49% of 400,000 active; AID 651635, 2014; Potency, µM (titrated, usually from 56.7 µM), actives largely listed as cytotoxic; S2 cells (HEK-293 line with an ATXN2-luciferase reporter) viability, CellTiter-Fluor protease fluorescence, 24 h; also: nearly all actives have a fitted effect of over 40% in size
TGFb inhibitor – qHTS for Inhibitors of TGF-b; Potency, µM (series often up to 46.1 µM), without a hit: at the highest dose activity, negative = inhibition, usual class: inhibitors; 1.2% of 410,000 active; HepG2 CAGA-GFP TGF-b/SMAD3 reporter, GFP fluorescence, 18 h; TGF-beta stimulated, 500 pg/mL final; AID 588855, 2011; also: % is scaled to controls: 0 for no effect and ±100 for the full control effect; nearly all actives have a fitted effect of over 65% in size
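HEPG2 CAGA-GFP cells (1000/well, DMEM with 1% FBS) were pre-incubated 2 h at 37 degrees C, given compound by pin tool, then stimulated with TGF-beta at 500 pg/mL final for 18 h before per-cell GFP fluorescence imaging.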
ATXN2 expr inh – Primary qHTS for Inhibitors of ATXN expression | Potency, µM (doses to about 57 µM), for inactives: at the highest dose activity change, negative = inhibition, usual class: inhibitors | HEK-293 ATXN2-luciferase reporter, luminescence, 24 h | AID 1745845, 2022 | 0.72% of 360,000 active; also: % is scaled to controls: 0 for no effect and ±100 for the full control effect; nearly all actives have a fitted effect of over 55% in size
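ATXN2-luciferase reporter cells (luciferase flanked by upstream and downstream ATXN2 gene portions) were treated 24 h at 37 °C with compounds at up to 57 uM. SteadyGlo luminescence gave expression; GF-AFC fluorescence gave viability.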
12-LOX inh – Primary qHTS assay for inhibitors of human arachidonate 12S-lipoxygenase (ALOX12): Round 2; Polyunsaturated fatty acid lipoxygenase ALOX12 (Homo sapiens), P18054; purified 12hLO, xylenol orange hydroperoxide absorbance; Potency, µM (doses to about 108 µM), for the others: top-dose activity change, negative = inhibition, usual class: inhibitors; 1.1% of 580,000 active; also: % is scaled to controls: 0 for no effect and ±100 for the full control effect
Target sequence (P18054 whole entry, looked up): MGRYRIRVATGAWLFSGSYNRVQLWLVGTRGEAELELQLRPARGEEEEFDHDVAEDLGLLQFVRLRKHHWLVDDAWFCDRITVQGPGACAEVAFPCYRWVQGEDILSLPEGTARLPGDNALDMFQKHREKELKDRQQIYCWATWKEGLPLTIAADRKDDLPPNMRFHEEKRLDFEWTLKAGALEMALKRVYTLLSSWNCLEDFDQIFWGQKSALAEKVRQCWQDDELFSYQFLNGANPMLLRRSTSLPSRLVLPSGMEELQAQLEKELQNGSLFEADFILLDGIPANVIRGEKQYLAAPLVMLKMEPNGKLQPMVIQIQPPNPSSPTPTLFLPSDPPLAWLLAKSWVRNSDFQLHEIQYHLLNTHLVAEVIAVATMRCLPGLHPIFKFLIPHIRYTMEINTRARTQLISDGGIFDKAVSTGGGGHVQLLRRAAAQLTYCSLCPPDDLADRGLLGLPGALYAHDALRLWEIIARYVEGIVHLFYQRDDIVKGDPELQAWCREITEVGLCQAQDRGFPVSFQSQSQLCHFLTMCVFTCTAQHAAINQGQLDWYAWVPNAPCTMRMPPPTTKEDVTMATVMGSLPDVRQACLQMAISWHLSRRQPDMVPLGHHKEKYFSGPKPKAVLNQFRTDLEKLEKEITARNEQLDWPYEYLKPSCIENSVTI
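Purified human 12hLO (150 nM final) in 25 mM Hepes, 0.01% Triton X-100, pH 7.0 was preincubated 15 min at room temperature with compound. Then 40 uM arachidonic acid was added, 30 min. Hydroperoxide was read by Fe-XO absorbance ratio 573/405 nm.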
* = called active by the depositor; i = inactive; ? = inconclusive; / = no result given; [ ] = remark or other dose. Shown are actives, neighbours in structure and some others; about 2.7% of the full set was active somewhere. Calls follow the shape of the dose curve; as a rule, active = well fitted curve in the direction sought with a large enough effect; inconclusive = small, poorly fitted or top-dose-only effect, or another doubt; inactive = no such curve, though single readings can be large; an effect the other way counts as inactive or inconclusive. Potency is read from the fitted curve at half-maximal effect.

SMILES	HepG2 tox	S2 tox	TGFb inhibitor	ATXN2 expr inh	12-LOX inh
Cc1ccc(NC(=O)c2cc(N3C(=O)C=CC3=O)ccc2N2CCOCC2)cc1Cl	-66%	?	?	?	13µM*
COc1ccc(NC(=O)c2noc3c2CC(C)CC3)c(OC)c1 (configuration not stated)	/	/	/	/	-36%
CC(=O)C[C@H]1c2cc(C(F)(F)F)ccc2S(=O)(=O)N1C1CCCCC1	-16%	i	11µM*	-5%	-10%
Cc1cccc(C(C)C)c1NC(=O)/C=C/c1cccs1	/	/	/	/	-14%
Cc1ccc(Nc2nc(N)nc(CC#N)n2)cc1	-44%	i	13µM*	36%	22%
N#C/C(=C/c1cccn1-c1cccc(C(=O)O)c1)c1ccc(Cl)cc1	-24%	i	7%	-20%	45µM*
COc1ccccc1N1CCN(CC(=O)c2ccc(F)cc2)CC1	2%	i	-11%	/	1.1µM*
NS(=O)(=O)c1ccc(N/N=C/c2cn(-c3ccccc3)nc2-c2ccccc2)c([N+](=O)[O-])c1	6.3µM*	11µM*	5.6µM*	/	?
Cc1cc(C)n2c(=O)c3ccc(Cl)cc3nc2c1C#N	-30%	/	-1%	-8%	?
C/C=C/CSc1nc2c(c(=O)[nH]c(=O)n2C)n1CCOC	/	/	/	/	-7%
COc1ccc(NC(=O)c2noc3c2CCC3)cc1	-37%	i	2%	-16%	0%
COc1ccccc1CNC(=O)Nc1nc(C(N)Cc2ccc(Cl)cc2)cs1 (configuration not stated)	-97%	32µM*	?	?	-2%
O=C(NC1CCCCCCC1)c1cc(C(F)(F)F)cc(C(F)(F)F)c1	/	/	/	/	1%
CCn1c(NC(=O)c2oc3ccccc3c2COC)nc2ccccc21	/	/	/	/	2%
C/C(=N\Nc1ccc(Cl)c(C(=O)O)c1)c1ccccn1	-2%	25µM*	12%	-14%	-27%
O=C(c1cccc(O)c1)N1CCc2c(n(CCOc3ccccc3)n(-c3ccccc3)c2=O)C1	/	/	/	/	21%
COc1ccc(CCC(C)NCc2ccc(Cl)c(Cl)c2)cc1 (configuration not stated)	8.9µM*	i	13µM*	-25%	?
Cc1[nH]c2ccc(C(=O)N3CCN(c4ccccc4Cl)CC3)cc2c1C	-20%	i	?	14%	-11%
O=C(N/N=C/c1ccccc1O)C1CC(=O)N(c2ccc(Cl)cc2)C1 (configuration not stated)	-13%	i	-28%	6.3µM*	9%
S=c1nn[nH]c2ccccc12	-11%	i	18%	24%	32µM*
COc1cccc(NS(=O)(=O)c2ccc3[nH]c4c(c3c2)CCCCCC4)c1	13µM*	i	?	-23%	6%
CC(=O)Nc1ccc2ccccc2c1	-10%	i	2%	27%	/
Cc1ccc(S(=O)(=O)N2CC3(O)CN(C(=O)OC(C)C)N(C(=O)OC(C)C)CC3(OC(=O)NCC3CCCCC3)C2)cc1 (configuration not stated)	-26%	14µM*	?	?	?
CC(C)N(CC#CCC1(O)c2ccccc2-c2ccccc21)CCO	-2%	?	-8%	-13%	7.9µM*
CCN(CC)CCNC(=O)CSc1c2c(nc3cc(Cl)ccc13)CCCC2	-79%	/	18µM*	/	-10%
CC(OC(=O)c1cc(=O)[nH]c2ccccc12)C(=O)NC1(C#N)CCCCC1 (configuration not stated)	/	/	/	/	-8%
CC/C(=N\NC(N)=O)c1ccc(OC(F)F)cc1	2%	i	14%	-3%	1%
N#C/C(=N\Nc1cccc(C(F)(F)F)c1)C(=O)c1ccsc1	-81%	i	10µM*	/	?
CCCCn1cnc2c1c(=O)[nH]c(=O)n2CCC	/	/	/	/	-24%
